{
  "source": "PubChem BioAssay (NCI)",
  "note": "Compounds without any hit were thinned out: in the full panel of roughly 83,000, 20% have a hit.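 Cell lines were cultured in 96-well plates, exposed to a single compound concentration, and assessed for percent growth 48 hours later.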 Values without a mark were called inactive. Calls of active or inactive are those of the source. How the source made its calls: active means growth percent below 10; inactive means the rest.",
  "data": [
    {"system": "OVCAR-3 ovarian", "experiment": "NCI-60 one-dose screen, 48 h (100 = growth as untreated, 0 = no growth, -100 = all killed)", "conditions": "10 µM unless noted", "values": [
      {"smiles": "COc1ccc(C2C3CCc4ccccc4C3=NN2C(=O)c2cc(OC)c(OC)c(OC)c2)cc1O", "note": "(stereo not drawn)", "growth": "109%"},
      {"smiles": "CCOC(=O)c1ccc(NC(=O)NC2=NCCS2)cc1", "growth": "-53.7% (active)"},
      {"smiles": "CC(C)COC(=O)NC(C)(C)C", "growth": "105%"},
      {"smiles": "Cn1c(=O)c2[nH]c(Cc3ccc4c(c3)OCO4)nc2n(C)c1=O", "growth": "104%"},
      {"smiles": "Nc1nc(N)c2c(n1)NC(c1sc(Cl)nc1Cl)CC(c1ccc3c(c1)OCO3)=N2", "note": "(stereo not drawn)", "growth": "10.4%"},
      {"smiles": "Cc1ccccc1N1C(c2ccccc2)=NNC12C=CC(=O)c1c(O)cccc12", "note": "(stereo not drawn)", "growth": "60.5%"},
      {"smiles": "Nc1nc(N)c2c(n1)NC(c1sc(Cl)nc1Cl)CC(c1ccccc1)=N2", "note": "(stereo not drawn)", "growth": "40.4%"},
      {"smiles": "C=C1NC(=O)C(C(C)CC)NC(=O)C2CSCC(NC(=O)CCC(=O)O)C(=O)NC(Cc3ccccc3)C(=O)NC(C)C(=O)NC(CC(C)CC)C(=O)NC(C(=O)NC(Cc3ccccc3)C(=O)N3CCCC3C(=O)N2)C(C)OC(=O)C(CO)NC(=O)C(C(O)COC)N(C)C(=O)C(C(C)C)NC(=O)C(CC(C)CC)NC1=O", "note": "(stereo not drawn)", "growth": "12.4% [6 µM]"},
      {"smiles": "Cc1nc2c(-c3cnc(N)nc3)nc(N3CCOCC3)nc2n1C(C)C", "growth": "10%"},
      {"smiles": "C=CC[C@]1(O)CC[C@H]2[C@@H]3CCc4cc(O)ccc4[C@H]3CC[C@@]21C", "growth": "102%"},
      {"smiles": "COS(=O)(=O)CCN(CCOS(C)(=O)=O)S(C)(=O)=O", "growth": "105%"},
      {"smiles": "Cc1nc2ccc(Nc3nc(NCCN4CCOCC4)nc(Nc4ccc(F)cc4)n3)cc2n1Cc1ccccc1", "growth": "73.7%"},
      {"smiles": "COC1CC(N)C2OC(c3ccccc3)OCC2O1", "note": "(stereo not drawn)", "growth": "111%"},
      {"smiles": "COc1ccc2[nH]cc(C(c3ccc(Cl)cc3)N3CCCC3)c2c1", "note": "(stereo not drawn)", "growth": "99.5%"},
      {"smiles": "CCOP(=O)(O)OP(=O)(O)OCC", "growth": "105%"},
      {"smiles": "COc1cccc(/C=N/N=C(N)N)c1", "growth": "105%"},
      {"smiles": "COc1ccc(C2CC(c3ccc(Nc4ccnc5cc(Cl)ccc45)cc3)=NN2c2ccccc2)cc1", "note": "(stereo not drawn)", "growth": "111%"},
      {"smiles": "CC1=C(O)C(=O)C(c2c(C)cc(C)c(Br)c2C)=C(O)C1=O", "growth": "54.2%"},
      {"smiles": "FC(F)(F)C1=NNC(c2ccc3ccccc3c2)=NN1", "growth": "101%"},
      {"smiles": "NC(N)=N/N=C\\c1ccc(OCc2ccccc2)cc1", "growth": "74.4%"},
      {"smiles": "COc1ccc(NC(=O)C2c3ccccc3C(=O)N(CC(C)C)C2c2cccs2)cc1", "note": "(stereo not drawn)", "growth": "102%"},
      {"smiles": "NC(N)=N/N=C\\c1cccc(OCc2ccccc2)c1", "growth": "79.1%"},
      {"smiles": "CS(=O)(=O)Nc1cc(-c2cc3ncc(C#N)c(Nc4ccc(Oc5ccccc5)c(Cl)c4)c3s2)cnc1Cl", "growth": "50.7%"},
      {"smiles": "Cc1ccc(NC(=O)c2nc(S(C)(=O)=O)oc2-c2ccc(F)cc2)cc1Nc1ccc2ncn(C)c(=O)c2c1", "growth": "-58.5% (active)"},
      {"smiles": "CC(=O)[C@H]1CC[C@H]2[C@@H]3CC[C@H]4CC=CC[C@]4(C)[C@H]3CC[C@]12C", "growth": "122%"},
      {"smiles": "COc1cccc(NC(=O)[C@H](C(C)C)n2c(=O)[nH]c3ccccc3c2=O)c1", "growth": "109%"},
      {"smiles": "CC(C)N1CCN(c2ccncc2S(=O)(=O)N2CCN(C)CC2)CC1", "growth": "110%"},
      {"smiles": "[O-]/[N+](=C\\c1ccccc1)CC1(O)CCCCC1", "growth": "111%"},
      {"smiles": "CCc1ccc(-c2ccc(NC3CCCCCC3)nn2)cc1S(N)(=O)=O", "growth": "117%"},
      {"smiles": "C[C@@H]1C[C@H](N)C[C@H](c2ccncc2NC(=O)c2ccc(F)c(-c3c(F)cccc3F)n2)C1", "growth": "74.5%"},
      {"smiles": "COC(=O)C(CCC(=O)CCl)N1C(=O)c2ccccc2C1=O", "note": "(stereo not drawn)", "growth": "19.2%"},
      {"smiles": "CCCCCCCCCCCCCCC(C(=O)OCC)C(=O)OCC", "growth": "110%"},
      {"smiles": "O=C(Nc1ccc2[nH]c3ccccc3c2c1)c1ccccc1Cl", "growth": "50.9%"},
      {"smiles": "CN(C)c1ccc(/C=C(\\C#N)c2nc3ccccc3n2C)cc1", "growth": "-8.87% (active)"},
      {"smiles": "O=C(CS)OCC(COC(=O)CS)(COC(=O)CS)COC(=O)CS", "growth": "109%"},
      {"smiles": "C#CC[C@@H]1C[C@]2(C)[C@H]3CC=C4[C@H]5[C@@H](C)[C@H](C)CC[C@]5(C(=O)NCCCCN)CC[C@@]4(C)[C@]3(C)CC[C@H]2C(C)(C)[C@H]1OC(C)=O", "growth": "55.6%"},
      {"smiles": "CC(=O)N1N=C(c2ccc(C)cc2)CC1c1cn(-c2ccccc2)nc1-c1cccc(Nc2ccnc3cc(Cl)ccc23)c1", "note": "(stereo not drawn)", "growth": "84.7%"},
      {"smiles": "CCN(CC)CCC(CNc1ccnc2cc(Cl)ccc12)c1ccc(O)cc1", "note": "(stereo not drawn)", "growth": "98.7%"},
      {"smiles": "CNC(=O)c1ccccc1Sc1ccc2c(/C=C/c3ccccn3)n[nH]c2c1", "growth": "52.7%"}
    ]},
    {"system": "HS 578T breast", "experiment": "NCI-60 one-dose screen, 48 h (100 = growth as untreated, 0 = no growth, -100 = all killed)", "conditions": "10 µM", "units": {"growth": "%"}, "values": [
      {"smiles": "CCOC(=O)c1ccc(NC(=O)NC2=NCCS2)cc1", "growth": 42.7},
      {"smiles": "Nc1nc(N)c2c(n1)NC(c1sc(Cl)nc1Cl)CC(c1ccc3c(c1)OCO3)=N2", "note": "(stereo not drawn)", "growth": 10.8},
      {"smiles": "Nc1nc(N)c2c(n1)NC(c1sc(Cl)nc1Cl)CC(c1ccccc1)=N2", "note": "(stereo not drawn)", "growth": 48.1},
      {"smiles": "Cc1nc2ccc(Nc3nc(NCCN4CCOCC4)nc(Nc4ccc(F)cc4)n3)cc2n1Cc1ccccc1", "growth": 40.6},
      {"smiles": "COC1CC(N)C2OC(c3ccccc3)OCC2O1", "note": "(stereo not drawn)", "growth": 96.6},
      {"smiles": "COc1ccc2[nH]cc(C(c3ccc(Cl)cc3)N3CCCC3)c2c1", "note": "(stereo not drawn)", "growth": 86.3},
      {"smiles": "COc1cccc(/C=N/N=C(N)N)c1", "growth": 113},
      {"smiles": "COc1ccc(C2CC(c3ccc(Nc4ccnc5cc(Cl)ccc45)cc3)=NN2c2ccccc2)cc1", "note": "(stereo not drawn)", "growth": 105},
      {"smiles": "CC1=C(O)C(=O)C(c2c(C)cc(C)c(Br)c2C)=C(O)C1=O", "growth": 76.4},
      {"smiles": "FC(F)(F)C1=NNC(c2ccc3ccccc3c2)=NN1", "growth": 95.9},
      {"smiles": "COc1ccc(NC(=O)C2c3ccccc3C(=O)N(CC(C)C)C2c2cccs2)cc1", "note": "(stereo not drawn)", "growth": 92.2},
      {"smiles": "Cc1ccc(NC(=O)c2nc(S(C)(=O)=O)oc2-c2ccc(F)cc2)cc1Nc1ccc2ncn(C)c(=O)c2c1", "growth": 106},
      {"smiles": "COc1cccc(NC(=O)[C@H](C(C)C)n2c(=O)[nH]c3ccccc3c2=O)c1", "growth": 110},
      {"smiles": "CC(C)N1CCN(c2ccncc2S(=O)(=O)N2CCN(C)CC2)CC1", "growth": 105},
      {"smiles": "[O-]/[N+](=C\\c1ccccc1)CC1(O)CCCCC1", "growth": 98.2},
      {"smiles": "COC(=O)C(CCC(=O)CCl)N1C(=O)c2ccccc2C1=O", "note": "(stereo not drawn)", "growth": 85.3},
      {"smiles": "O=C(Nc1ccc2[nH]c3ccccc3c2c1)c1ccccc1Cl", "growth": 70.6},
      {"smiles": "C#CC[C@@H]1C[C@]2(C)[C@H]3CC=C4[C@H]5[C@@H](C)[C@H](C)CC[C@]5(C(=O)NCCCCN)CC[C@@]4(C)[C@]3(C)CC[C@H]2C(C)(C)[C@H]1OC(C)=O", "growth": 102},
      {"smiles": "CC(=O)N1N=C(c2ccc(C)cc2)CC1c1cn(-c2ccccc2)nc1-c1cccc(Nc2ccnc3cc(Cl)ccc23)c1", "note": "(stereo not drawn)", "growth": 80.3}
    ]}
  ]
}
